PubChem BioAssay (NCI)
Several values for one entry are separate records, joined by “and”; a condition that tells them apart may be missing. Equal entries are not always repeated. This is part of a sample that, as a whole, favours compounds with a hit. Of some 83,000 tested, about 20% had one in any assay.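 Cells were grown in 96-well plates and exposed to the test compound at a single concentration for 48 hours; results are reported as percent growth, with values below 10 considered active.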 Values without a mark were called inactive. Activity calls are given as the source filed them.

Experiments:
Assay in all cases: NCI-60 one-dose screen, 48 h (100 = growth as untreated, 0 = no growth, -100 = all killed)
Conditions in all cases: 10 µM unless noted
[1] = test system: NCI/ADR-RES ovarian
[2] = test system: T-47D breast
[3] = test system: BT-549 breast
[4] = test system: MDA-MB-435 melanoma
[5] = test system: SW-620 colon
[6] = test system: MCF7 breast
[7] = test system: HCT-116 colon
[8] = test system: HCC-2998 colon
[9] = test system: KM12 colon

Compound	growth [1]	growth [2]	growth [3]	growth [4]	growth [5]	growth [6]	growth [7]	growth [8]	growth [9]
Nc1ccc(P(=O)(O)O)cc1	93.1% and 102%	101%	115% and 98.3%	107% and 105%	103% and 106%	103% and 89.1%	112% and 103%	100% and 96%	109% and 99.6%
C=CC[PH+](c1ccccc1)c1ccccc1.C=CC[PH+](c1ccccc1)c1ccccc1.[Pt+2].[S-]c1ncccn1.[S-]c1ncccn1	39.6%	2% (active)	64%	-48.1% (active)	-4.87% (active)	17.2%	-43.8% (active)	97.5%	76.7%
COc1cc2c(cc1OC)-c1c3c(cc4c1[C@@H](C2)N(C)CC4)OCO3	43.5%	57.4%	55.8%	51.8%	35.1%	22.9%	16.1%	-3.7% (active)	41.4%
CC1(C)N(Nc2ccccc2)C(=O)C2CCCN21 (configuration not stated)	85.9%	56.8%	13.6%	12.5%	62.5%	80.1%	12.1%	88.1%	15.7%
N#CC(NC(=O)CCl)=C(Cl)Cl	11.8%	-30% (active)	38.9%	5.03% (active)	-50.1% (active)	18.5%	-41.4% (active)	-6.64% (active)	56.8%
C[Se]/C=C1/C(=O)N(c2c(Cl)cccc2Cl)c2ccccc21	9.06% (active)	65.8%	-35.6% (active)	-30.3% (active)	19.3%	17.3%	11.4%	77.2%	72%
COc1ccc(N(CC(=O)NCCC[Te]c2ccccc2)C(=O)c2ccccc2)cc1	11.5%	135%	-36.2% (active)	101%	82%	13.2%	9.88% (active)	57.6%	26.3%
Cn1cc(C(=O)C[n+]2ccccc2)c2ccccc21	100%	86.9%	95.3%	105%	106%	101%	97.5%	106%	91.5%
NC(=O)Oc1cc(OC(N)=O)cc(N(CCCl)CCCl)c1	54.9%	53.6%	68.2%	65.2%	60.8%	31.8%	61.9%	103%	82.3%
C#Cc1cccc(Nc2nc(Cl)nc3cc(NC(=O)CF)ccc23)c1	53.9%	79.5%	72.2%	-19.1% (active)	35.4%	48.2%	42.4%	78.2%	40.1%
Cc1cc(Br)c([N+](=O)[O-])cc1[N+](=O)[O-]	94.4%	85.7%	106%	96.3%	23%	91%	20.5%	111%	91.8%
COC(=O)[C@@H](C)C[C@H](Cc1ccccc1)NC(=O)c1cccc([C@@H](C[C@H](C(C)C)N(C)C(=O)[C@@H](NC(=O)[C@H]2CCCCN2C)C2CC2)OC(C)=O)n1	16.4%	63.1%	-17.1% (active)	-25.4% (active)	23%	14%	1.92% (active)	13%	-1.96% (active)
O=C/C=C/c1ccco1	109%	107%	104%	106%	104%	96%	90%	106%	97.6%
Cn1cc(-c2csc(-c3cn(CCCCN4CCOCC4)c4ccc(F)cc34)n2)c2cccnc21	76.8%	76.9%	65.3%	38.1%	19.7%	78.4%	83%	92.4%	52.5%
CCOC(=O)C1C(C=C(C)C)C1(C)C (configuration not stated)	99.1%	115%	104%	102%	89.3%	112%	108%	96%	94.5%
CCC1CCC(=O)O1 (configuration not stated)	112% and 124%	93.5% and 118%	116% and 129%	109%	111% and 106%	90.5% and 105%	106% and 107%	109%	99.7% and 108%
Nc1nc(=S)nc(N)[nH]1	95.6%	94.5%	77.8%	105%	101%	96.5%	89.1%	92.1%	112%
C[N+]1(CC#CC[N+]2(C)CCCC2)CCCC1	102%	108%	101%	104%	107%	95.5%	98.4%	110%	102%
C[C@]12CC[C@H]3[C@@H](CC=C4c5nc(N)sc5CC[C@@]43C)[C@@H]1CC[C@@H]2O	102%	92.2%	99.5%	92.9%	90.1%	104%	92.1%	98.4%	102%
CSc1cc(/C=C(\C)[C@@H]2C[C@@H]3O[C@]3(C)CCC[C@H](C)[C@H](O)[C@@H](C)C(=O)C(C)(C)[C@@H](O)CC(=O)O2)n(CCNC(=O)OC(C)(C)C)n1	40.4%	66.2%	71.4%	-19.8% (active)	31.3%	33.3%	26.7%	54.7%	23.1%
CC[C@H](C)[C@H](NC(=O)[C@H]1CCCCN1C)C(=O)N(C)[C@H](C(=O)NC12CC(C(=O)N[C@@H](Cc3ccccc3)C[C@H](C)C(=O)OC)(C1)C2)C(C)C	103%	85.7%	101%	108%	107%	96.4%	99.5%	109%	104%
CO[C@H]1[C@H](O[C@@H]2C[C@@H]3C/C=C/C(=O)O[C@@H](CO)C[C@H](O)[C@@H]4C[C@H](C)[C@H](C/C=C\C=C\[C@H](C)C[C@H](C2)O3)O4)O[C@@H](C)[C@H](O)[C@H]1O	55.8%	20.8%	53.9%	64.3%	76.6%	29.1%	57%	53.6%	68.1%
O=c1c2ccccc2nc(-c2ccccc2Cl)n1-c1nnc(C(F)(F)F)s1	11.6%	43.5%	22.3%	57.8%	37.5%	21.4%	16.8%	17.6%	29.1%
C[N+]12CCC34C5=CC(=O)C(=O)C=C5[N+]5(C)C(=O)CC6OCC=C(C1)C(CC32)C6C45 (configuration not stated)	114%	107%	127%	103%	111%	95.7%	114%	106%	104%
CC[C@H](C)[C@H](NC(=O)[C@H]1CCCCN1C)C(=O)N(C)[C@H](CCc1nc(C(=O)N[C@@H](Cc2ccccc2)C[C@H](C)C(=O)O)cs1)C(C)C	73.3%	52.6%	-3.33% (active)	-38.1% (active)	27.6%	14.2%	2.59% (active)	21.5%	9.24% (active)
CNC(=O)Oc1ccc(Cl)cc1SSc1cc(Cl)ccc1OC(=O)NC	81.2%	57.2%	96.4%	75.5%	87.2%	91.8%	91.2%	99.8%	98.5%
N#CCCc1ccccc1	104%	112%	106%	104%	102%	92%	104%	103%	109%
CCC1(NC(=O)c2cc(F)c(F)c(F)c2F)C(=O)NC(=O)N(C(C)C)C1=O (configuration not stated)	105%	214%	72.9%	59.8%	62.7%	96.4%	99%	-55.8% (active)	139%
